Holding throughout (parameters): scale not given: direction of the effect not stated beside the values
Assay [1] deals with Protein translocase subunit SecA (Escherichia coli (strain K12)) (UniProt P10408). As to the kind of experiment: Assay to Identify E. coli SecA ATPase Inhibitors. It counts as functional. To be noted: 30 µM.
Assay [2] concerns the target T1, Ubiquitin-activating enzyme e1, putative (Leishmania donovani (strain BPK282A1)) (UniProt E9BSI1).
T1 sequence (whole entry): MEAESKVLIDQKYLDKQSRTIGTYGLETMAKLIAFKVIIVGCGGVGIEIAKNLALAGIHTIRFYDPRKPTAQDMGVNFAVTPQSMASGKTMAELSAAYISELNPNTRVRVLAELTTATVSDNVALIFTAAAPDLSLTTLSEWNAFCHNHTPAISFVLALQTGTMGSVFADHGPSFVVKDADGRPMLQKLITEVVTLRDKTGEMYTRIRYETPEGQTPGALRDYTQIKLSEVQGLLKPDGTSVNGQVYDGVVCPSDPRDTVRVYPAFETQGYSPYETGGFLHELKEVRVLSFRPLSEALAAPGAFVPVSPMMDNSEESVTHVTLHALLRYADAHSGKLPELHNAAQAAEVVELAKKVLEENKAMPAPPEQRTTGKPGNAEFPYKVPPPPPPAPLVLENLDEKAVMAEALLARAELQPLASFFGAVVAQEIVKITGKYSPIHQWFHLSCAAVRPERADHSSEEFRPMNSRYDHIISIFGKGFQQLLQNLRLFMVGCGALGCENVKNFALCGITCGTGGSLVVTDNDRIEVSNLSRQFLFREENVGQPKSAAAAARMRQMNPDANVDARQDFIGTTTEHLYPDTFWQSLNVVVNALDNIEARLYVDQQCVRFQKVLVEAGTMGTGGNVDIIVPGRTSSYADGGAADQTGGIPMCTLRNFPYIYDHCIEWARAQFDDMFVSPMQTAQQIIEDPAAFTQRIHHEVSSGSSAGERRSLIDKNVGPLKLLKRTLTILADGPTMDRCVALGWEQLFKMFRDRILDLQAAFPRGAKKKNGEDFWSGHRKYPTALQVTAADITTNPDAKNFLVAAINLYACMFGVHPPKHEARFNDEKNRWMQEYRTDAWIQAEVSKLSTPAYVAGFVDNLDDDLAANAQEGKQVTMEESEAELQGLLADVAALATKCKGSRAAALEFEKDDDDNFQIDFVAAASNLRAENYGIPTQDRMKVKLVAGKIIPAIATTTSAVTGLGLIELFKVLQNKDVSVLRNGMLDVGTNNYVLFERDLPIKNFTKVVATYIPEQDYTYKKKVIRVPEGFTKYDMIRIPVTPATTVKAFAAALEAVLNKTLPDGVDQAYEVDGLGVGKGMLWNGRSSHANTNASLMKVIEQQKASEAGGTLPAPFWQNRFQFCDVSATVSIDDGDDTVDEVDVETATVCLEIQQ
Briefly: Leishmania donovani Ubiquitin Activating Enzyme (LdE1). It counts as functional. The note with it: 30 µM.

Assay [3] has as its target AMP-activated protein kinase, AMPK (Homo sapiens) (UniProt P54646+O43741+P54619+Q9UGJ0+Q9Y478+Q13131+Q9UGI9). As to the kind of experiment: AMP-dependent Kinase enzyme assay. An in vitro enzyme assay that detects ADP turnover that is directly proportional to AMPK activity. This uses naive AMPK that is activated during the assay with MK-8722. The format is functional. The note with it: 30 µM.

The target of assay [4] is Sialic acid-binding Ig-like lectin 9 (Homo sapiens) (UniProt Q9Y336). Briefly: Hs-Siglec9 ALPHAscreen SOP 20170721. To be noted: 10 µM. Background: In Alpha technology, singlet oxygen from a donor bead excites a nearby acceptor bead.
Sequence of Sialic acid-binding Ig-like lectin 9 (Homo sapiens) (Q9Y336 whole entry): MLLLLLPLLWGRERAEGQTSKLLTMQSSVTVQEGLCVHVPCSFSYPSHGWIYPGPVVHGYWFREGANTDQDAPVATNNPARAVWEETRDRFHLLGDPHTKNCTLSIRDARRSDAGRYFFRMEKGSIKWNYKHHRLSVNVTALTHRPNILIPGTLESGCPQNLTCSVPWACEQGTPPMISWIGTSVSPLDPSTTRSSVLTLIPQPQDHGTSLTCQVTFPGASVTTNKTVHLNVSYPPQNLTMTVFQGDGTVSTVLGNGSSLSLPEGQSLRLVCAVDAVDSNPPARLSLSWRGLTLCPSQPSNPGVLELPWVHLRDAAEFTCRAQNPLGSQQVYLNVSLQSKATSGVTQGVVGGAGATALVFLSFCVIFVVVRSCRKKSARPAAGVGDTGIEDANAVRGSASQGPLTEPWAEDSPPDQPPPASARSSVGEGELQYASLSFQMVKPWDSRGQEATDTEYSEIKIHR
A further assay has as its system Trypanosoma cruzi. Briefly: Trypanosoma cruzi phosphomannomutase and mannose-1-phosphate guanylyltransferase assay. The format is functional. To be noted: 10 µM.
Assay [5] deals with T2, Arginase-2, mitochondrial (Homo sapiens) (UniProt P78540).
T2 sequence (whole entry): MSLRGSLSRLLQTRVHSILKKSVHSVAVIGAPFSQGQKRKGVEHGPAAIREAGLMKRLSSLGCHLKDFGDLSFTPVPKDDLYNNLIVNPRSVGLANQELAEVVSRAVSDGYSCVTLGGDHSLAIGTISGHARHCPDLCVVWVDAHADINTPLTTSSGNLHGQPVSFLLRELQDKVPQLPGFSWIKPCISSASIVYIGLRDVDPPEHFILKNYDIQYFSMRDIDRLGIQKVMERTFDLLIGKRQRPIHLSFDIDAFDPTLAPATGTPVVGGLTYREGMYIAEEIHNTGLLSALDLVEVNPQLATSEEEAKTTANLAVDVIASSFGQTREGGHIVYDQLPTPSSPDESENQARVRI
As to the kind of experiment: in vitro enzyme assay to detect the production of urea directly proportional to the activity of Arginase II. Note: in the data most compounds retested in dose-response had high values. It counts as functional. The note with it: 33.3 µM.

For assay [6], the target named is T3, Proteasome subunit beta (Trypanosoma cruzi) (UniProt O96673).
T3 sequence (whole entry): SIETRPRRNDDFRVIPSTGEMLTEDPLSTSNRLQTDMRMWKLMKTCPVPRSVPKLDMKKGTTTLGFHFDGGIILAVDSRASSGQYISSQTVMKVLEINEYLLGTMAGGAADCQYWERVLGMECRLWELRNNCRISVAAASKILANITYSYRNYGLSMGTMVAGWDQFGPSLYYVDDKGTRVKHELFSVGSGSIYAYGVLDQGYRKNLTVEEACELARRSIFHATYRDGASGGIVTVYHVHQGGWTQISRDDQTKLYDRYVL
As to the kind of experiment: Trypanosoma cruzi proteasome chymotrypsin-like activity (TcProtChymo) assay. Note: in the data most compounds retested in dose-response had high values. The format is functional. The note with it: 9.37 µM.

The species entered for a further assay is Homo sapiens. Briefly: To identify inhibition of the IFN signalling (Jak-Stat) pathway via expression of an eGFP reporter gene under the control of an IFN-stimulated response element (ISRE) containing MxA promoter. It counts as functional. The note with it: 30 µM. (Reporter assays use an easily measured gene product as a stand-in for the process of interest.)

For assay [7], the target named is T4, Tyrosyl-tRNA synthetase, putative (Trypanosoma cruzi (strain CL Brener)) (UniProt Q4DSP6).
T4 sequence (whole entry): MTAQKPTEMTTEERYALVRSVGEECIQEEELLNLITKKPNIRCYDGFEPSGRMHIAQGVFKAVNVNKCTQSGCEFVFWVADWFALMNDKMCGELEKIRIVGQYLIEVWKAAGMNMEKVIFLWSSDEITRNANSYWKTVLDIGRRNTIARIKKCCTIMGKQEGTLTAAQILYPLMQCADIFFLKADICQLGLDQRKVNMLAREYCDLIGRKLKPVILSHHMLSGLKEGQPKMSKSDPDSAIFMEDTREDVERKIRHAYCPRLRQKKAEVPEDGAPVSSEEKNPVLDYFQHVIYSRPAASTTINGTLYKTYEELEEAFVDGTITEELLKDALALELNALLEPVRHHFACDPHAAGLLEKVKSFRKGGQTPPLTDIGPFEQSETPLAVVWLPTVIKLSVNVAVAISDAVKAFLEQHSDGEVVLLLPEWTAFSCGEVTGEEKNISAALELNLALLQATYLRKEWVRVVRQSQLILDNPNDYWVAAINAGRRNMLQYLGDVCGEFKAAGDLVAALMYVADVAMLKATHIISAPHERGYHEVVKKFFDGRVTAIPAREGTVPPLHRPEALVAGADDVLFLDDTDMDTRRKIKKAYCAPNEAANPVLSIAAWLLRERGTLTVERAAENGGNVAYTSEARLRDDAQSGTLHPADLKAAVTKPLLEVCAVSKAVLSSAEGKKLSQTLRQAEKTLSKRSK
Briefly: Trypanosoma cruzi tyrosyl tRNA synthetase (TcYRS) _High Tyrosine SOP. Note: in the data most compounds retested in dose-response had high values. It counts as functional. The note with it: 30 µM.

Assay [8] concerns the target T4, Tyrosyl-tRNA synthetase, putative (Trypanosoma cruzi (strain CL Brener)). As to the kind of experiment: Trypanosoma cruzi tyrosyl tRNA synthetase (TcYRS) SOP. It counts as functional. To be noted: 30 µM.
The target in assay [9] is Chromo domain-containing protein 1 (Saccharomyces cerevisiae (strain ATCC 204508 / S288c) (Baker's yeast)) (UniProt P32657). As to the kind of experiment: ScCHD-1 Enzyme Inhibition Assay. Note: in the data most compounds retested in dose-response had high values. It counts as functional. To be noted: 30 µM.
Sequence of Chromo domain-containing protein 1 (Saccharomyces cerevisiae (strain ATCC 204508 / S288c) (Baker's yeast)) (P32657 whole entry, the tested form may be a part): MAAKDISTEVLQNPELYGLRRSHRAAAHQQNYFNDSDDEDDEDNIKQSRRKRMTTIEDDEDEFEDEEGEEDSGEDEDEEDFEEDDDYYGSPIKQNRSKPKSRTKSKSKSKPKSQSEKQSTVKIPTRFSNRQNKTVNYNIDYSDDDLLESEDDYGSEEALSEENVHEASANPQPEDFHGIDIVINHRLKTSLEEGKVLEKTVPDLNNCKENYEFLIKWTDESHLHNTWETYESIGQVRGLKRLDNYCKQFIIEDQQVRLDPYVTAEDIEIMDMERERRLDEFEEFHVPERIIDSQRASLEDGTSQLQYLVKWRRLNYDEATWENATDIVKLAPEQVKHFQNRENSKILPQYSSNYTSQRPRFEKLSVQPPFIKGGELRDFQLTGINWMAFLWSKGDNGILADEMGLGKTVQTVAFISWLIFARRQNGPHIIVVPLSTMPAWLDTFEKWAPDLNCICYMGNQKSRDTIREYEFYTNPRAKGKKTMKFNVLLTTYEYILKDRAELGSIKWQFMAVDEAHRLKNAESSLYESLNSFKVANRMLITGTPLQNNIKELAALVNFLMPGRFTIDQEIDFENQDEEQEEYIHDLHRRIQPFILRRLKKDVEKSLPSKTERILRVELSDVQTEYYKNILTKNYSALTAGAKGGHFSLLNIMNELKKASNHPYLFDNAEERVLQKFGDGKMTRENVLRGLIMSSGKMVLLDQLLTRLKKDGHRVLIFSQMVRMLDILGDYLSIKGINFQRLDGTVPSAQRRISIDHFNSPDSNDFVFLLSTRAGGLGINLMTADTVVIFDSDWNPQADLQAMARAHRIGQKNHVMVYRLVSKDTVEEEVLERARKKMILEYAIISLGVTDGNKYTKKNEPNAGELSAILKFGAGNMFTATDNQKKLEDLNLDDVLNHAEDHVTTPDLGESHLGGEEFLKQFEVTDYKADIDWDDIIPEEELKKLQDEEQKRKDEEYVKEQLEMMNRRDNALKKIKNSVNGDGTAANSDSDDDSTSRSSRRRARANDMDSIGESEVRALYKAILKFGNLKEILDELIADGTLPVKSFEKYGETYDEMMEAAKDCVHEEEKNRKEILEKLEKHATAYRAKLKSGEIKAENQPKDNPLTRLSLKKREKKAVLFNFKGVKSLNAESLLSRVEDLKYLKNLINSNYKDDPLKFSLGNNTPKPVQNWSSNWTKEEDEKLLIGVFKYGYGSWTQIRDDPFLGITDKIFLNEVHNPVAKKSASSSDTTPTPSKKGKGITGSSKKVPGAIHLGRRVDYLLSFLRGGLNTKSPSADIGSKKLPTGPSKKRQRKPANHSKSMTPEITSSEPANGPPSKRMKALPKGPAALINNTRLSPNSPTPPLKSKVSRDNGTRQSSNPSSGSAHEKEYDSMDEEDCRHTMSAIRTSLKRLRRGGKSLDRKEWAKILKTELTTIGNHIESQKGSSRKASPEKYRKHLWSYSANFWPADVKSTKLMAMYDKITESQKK

From ChEMBL document CHEMBL3988442, “University of Dundee, Small-Polar-MMV Screening Library” (2021) come the findings set out here.

Structures are written as SMILES. For some of these results: Entries with a potency or affinity are not part of this list.

Sequence of Protein translocase subunit SecA (Escherichia coli (strain K12)) (P10408 whole entry): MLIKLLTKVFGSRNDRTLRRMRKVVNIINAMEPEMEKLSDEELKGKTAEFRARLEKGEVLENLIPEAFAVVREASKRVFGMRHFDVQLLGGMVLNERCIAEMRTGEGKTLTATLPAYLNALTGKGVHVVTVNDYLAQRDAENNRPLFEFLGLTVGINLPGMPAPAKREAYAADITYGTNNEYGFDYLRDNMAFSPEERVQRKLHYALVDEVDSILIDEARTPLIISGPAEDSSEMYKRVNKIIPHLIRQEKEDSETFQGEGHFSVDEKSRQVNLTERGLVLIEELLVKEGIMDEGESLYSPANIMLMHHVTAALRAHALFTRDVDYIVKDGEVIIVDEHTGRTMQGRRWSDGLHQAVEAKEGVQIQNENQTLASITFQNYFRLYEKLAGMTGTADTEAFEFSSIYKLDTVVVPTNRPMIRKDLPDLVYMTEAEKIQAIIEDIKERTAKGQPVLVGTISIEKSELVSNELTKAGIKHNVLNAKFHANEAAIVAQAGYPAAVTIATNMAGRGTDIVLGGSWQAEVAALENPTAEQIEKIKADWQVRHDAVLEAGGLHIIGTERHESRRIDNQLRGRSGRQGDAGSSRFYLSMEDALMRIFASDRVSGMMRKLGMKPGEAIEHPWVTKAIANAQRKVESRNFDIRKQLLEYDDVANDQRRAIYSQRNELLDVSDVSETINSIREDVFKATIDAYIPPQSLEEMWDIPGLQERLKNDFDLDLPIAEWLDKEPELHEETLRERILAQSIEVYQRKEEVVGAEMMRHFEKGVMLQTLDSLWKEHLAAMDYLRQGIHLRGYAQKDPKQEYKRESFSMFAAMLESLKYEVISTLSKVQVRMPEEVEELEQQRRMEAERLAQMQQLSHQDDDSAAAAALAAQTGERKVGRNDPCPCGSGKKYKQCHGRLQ

With `CNC(=O)c1cnc(/C=C/c2cc(OC)c(OC)c(OC)c2)s1`, the Percent Effect in [1] was -3.62%; in assay [2], 16.2%; in assay [3], -4.03%; in assay [4], 8.07%; in the assay on Trypanosoma cruzi, 1.56%; in [5], 21.2%. Also, the Percent Effect was 16% in assay [6]; 40.4% in the assay filed under Homo sapiens; 9.9% in assay [7]; 18.3% in [8]; -13% in assay [9].

For `CC1CCc2nc(O)c(C(=O)NCc3cccc(F)c3)cc2C1` (stereo not drawn), the Percent Effect was -3.85% in assay [1]; -12% in [2]; 11.6% in assay [3]; 0.168% in assay [4]; -3.54% in the assay with Trypanosoma cruzi; -5.46% in assay [5]. The Percent Effect in [6] is 4.99%; in the assay listed under Homo sapiens, 9.92%; in [7], -1.06%; in assay [8], 0%; in [9], -2.98%.

`O=C(NC1CC1)[C@@H]1CCO[C@@H]2CCN(C3CCOCC3)C[C@@H]21`: the Percent Effect in assay [1] was 1.01%; in assay [2], 2.6%; in assay [3], -0.255%; in assay [4], 5.79%; with Trypanosoma cruzi it was 6.98%; in assay [5], -13.8%. For the same molecule, the Percent Effect in assay [6] was 3.49%; in the assay filed under Homo sapiens, -21.6%; in assay [7], 1.07%; in assay [8], 1.24%; in assay [9], -7.95%.

For `COc1cccc(CN2C[C@@H]3COC[C@]3(COCc3ccncc3)C2)c1`, the Percent Effect is -5.26% in assay [1]; 8.11% in [2]; 5.1% in assay [3]; -1.02% in assay [4]; 6.94% in the assay with Trypanosoma cruzi; -4.14% in [5]. The Percent Effect in [6] was 14.6%; in the assay filed under Homo sapiens it was 5.58%; in [7], 2.16%; in assay [8] it was 10.3%; in assay [9], -0.65%.

Take `O=C(c1cccc2[nH]ncc12)N1CCCC1c1noc(C2CC2)n1` (stereo not drawn): the Percent Effect in [1] is 0.141%; in assay [2], 20.2%; in assay [3] it was 1.95%; in assay [4], -11.1%; with Trypanosoma cruzi, -3.31%; in assay [5], 8.74%. Moreover, the Percent Effect in assay [6] is 7.29%; in the assay listed under Homo sapiens, 24.4%; in assay [7], 5.42%; in [8] it was 11.4%; in assay [9] it was -8.01%.

As for `CC(=O)N1CC[C@H]2OCC[C@@H](C(=O)N3CCCCO3)[C@@H]2C1`, the Percent Effect in assay [1] is -2.31%; in [2], 12%; in assay [3] it was -3.03%; in assay [4] it was 10.7%; in the assay on Trypanosoma cruzi, -1.97%; in assay [5], -8.63%. The Percent Effect in assay [6] was 15%; in the assay listed under Homo sapiens, -4.45%; in [7] it was 4.23%; in [8] it was 12.8%; in assay [9], -7.82%.

With `CCCc1noc(CN2CCCC2c2ccsc2)n1` (stereo not drawn), the Percent Effect was -2.78% in [1]; -10.1% in [2]; -1.69% in [3]; -2.76% in assay [4]; 1.04% in the assay on Trypanosoma cruzi; -8.37% in assay [5]. The Percent Effect in assay [6] is 3.19%; in the assay filed under Homo sapiens, 11.1%; in assay [7] it was 0.493%; in [8], 1.27%; in assay [9], 6.54%.

Consider `N#Cc1cccc(SCCS(N)(=O)=O)c1`, for which the Percent Effect was -3.48% in assay [1]; 1.39% in [2]; -2.94% in assay [3]; 14.2% in [4]; 5.15% in the assay on Trypanosoma cruzi; -9.27% in assay [5]. Also, the Percent Effect in assay [6] was 15.3%; in the assay listed under Homo sapiens, 7.55%; in assay [7], 0%; in [8], 5.13%; in assay [9], -3.3%.
